This is an account of results in PubChem BioAssay AID372 (MTDP, 2006).

What is called inhibition is the percentage by which the read-out fell short of the control.

Among all 100,000 compounds or so, about 770 (0.77%) were called active. Many of the other results were omitted from the sample, so actives are more common in it than they were. A number with no mark means an inactive call. Cut-off read from the data, not from the text of the source: active = inhibition above about 50%; inactive = the rest.

This experiment addresses Gag-Pol polyprotein (Human immunodeficiency virus type 1 group M subtype B (isolate HXB2)) (UniProt P04585). In words: RNase H inhibition, HIV 1 Gag Pol polyprotein, FRET biochemical assay, screening (AID 372). To be noted: HIV-1 RT RNase H, FRET RNA/DNA substrate fluorescence; at 10 µM; stronger effect = higher value.
In the case of `COc1cccc(-c2csc(/C(C#N)=C\Nc3cc(OC)c(Cl)cc3OC)n2)c1`, the inhibition was 16%.
Regarding `Cc1cc(C)cc(OCC(=O)Nc2cc(-c3nc4cc(C)cc(C)c4o3)ccc2C)c1`, the inhibition was 14%.
In the case of `C=CCN1C(=O)C(O)=C(C(C)=O)C1c1ccc(Br)cc1` (configuration not stated), the inhibition is 8%.
With `CCc1ccc2oc(-c3ccc(NC(=O)c4sc5ccccc5c4Cl)cc3)nc2c1`, the inhibition was 50% (active).
In the case of `COc1cc(/C=C2\SC(=S)N(NC(=O)c3ccc(O)c(OC)c3)C2=O)ccc1O` it was 34%; in that of `CCCCOc1ccc2c(C(F)(F)F)cc(=O)oc2c1`, 9%.
With `Cc1ccccc1-n1c(O)c(C=NCc2ccccc2F)c(=O)[nH]c1=O`, the inhibition was 9%.
In the case of `COc1cc(C=Nc2cccc(Cl)c2C)ccc1OC(C)=O` it was 11%.
Consider `O=C(Nc1sc2c(c1C(=O)Nc1ccccc1)CCCCC2)c1ccc([N+](=O)[O-])cc1`, for which the inhibition is 27%.
For the compound `CC(=O)c1cccc(-c2ccc(/C=C3\C(=O)NC(=O)C(C#N)=C3C)o2)c1`, the inhibition was 43%.
In the case of `Cc1cccc(C2C(=O)c3ccccc3C2=O)c1C` it was 13%; in that of `CCOC(=O)C1=C(C)N=c2s/c(=C\c3ccc(-c4ccc(OC)cc4[N+](=O)[O-])o3)c(=O)n2C1c1ccc(OC)cc1` (configuration not stated), 0%; in that of `Cc1cccc(N2C(=O)NC(=O)/C(=C\c3cccn3-c3ccc(Br)cc3)C2=O)c1`, 27%.
Turning to `Cc1nnc(C)n1/N=C/c1ccc(Cl)cc1`, the inhibition is 2%.
On to `CS(=O)(=O)N(Cc1ccc(Cl)cc1)c1ccc(C(=O)N2CCCC2)cc1`, for which the inhibition is 57% (active).
In the case of `COc1cc2ccccc2cc1C(=O)NC(=S)Nc1cccc(-c2nc3ccccc3s2)c1C`, the inhibition is 15%.
Consider `O=C(CCCN1C(=O)c2cccc3cccc(c23)C1=O)OCc1ccc2c(c1)OCO2`, for which the inhibition is 31%.
As to `COC(=O)CSc1nc(N)c(C#N)c(-c2ccc(O)cc2)c1C#N`, the inhibition was 2%.
`O=[N+]([O-])c1ccc(C=Nc2ccc(F)cc2)s1`: the inhibition was 21%.
In the case of `CCOC(=O)C(N)CSC1CC(=O)N(c2ccc(Cl)c(Cl)c2)C1=O` (configuration not stated) it was 7%; in that of `COc1cccc2cc(C(C)=O)c(=O)oc12`, 3%.
For `Cc1ccc(N(Cc2ccc(C(=O)N/N=C/c3cc(Br)c(C)o3)cc2)S(C)(=O)=O)cc1C`, the inhibition was 19%.
As for `Cn1c(/C=C/c2cccc(Oc3ccccc3)c2)c([N+](=O)[O-])c(=O)n(C)c1=O`, the inhibition is 54% (active).
In the case of `COc1ccc(OC)c(NC(=O)CN(CCc2ccccc2)S(=O)(=O)c2ccccc2)c1` it was 15%.
In the case of `O=C(Nc1ccc2c(c1)C(=O)c1ccccc1C2=O)c1cccc(F)c1` it was 49%.
As to `CCOC(=O)c1ccccc1NC(=O)COc1ccc(Cl)cc1C`, the inhibition was 50% (active).
In the case of `O=C1NC(=S)N/C1=C/c1ccc(-c2cc([N+](=O)[O-])ccc2Cl)o1`, the inhibition was 50% (active).
Turning to `O=C1c2cccc3ccc(Cl)c(c23)C(=O)N1Oc1ccc([N+](=O)[O-])cc1[N+](=O)[O-]`, the inhibition was 3%.
In the case of `CCOC(=O)CNC(=O)c1cccc([N+](=O)[O-])c1` it was 15%; in that of `CCCCOC(C)n1cc(Cl)c(=O)[nH]c1=O` (configuration not stated), 3%; in that of `COc1ccc(CNC(=O)CN(Cc2ccccc2)S(=O)(=O)c2ccccc2)cc1`, 10%.
Turning to `COc1ccc(C2=CC(=O)c3ccccc3C2=O)cc1`, the inhibition was 40%.
In the case of `COc1ccc(CC(=O)Nc2ccc(Cl)cc2C)cc1OC` it was 0%; in that of `COc1ccccc1CC(=O)Nc1cccc(F)c1`, 0%; in that of `CCN(CC)CCN1C(=O)C(=O)/C(=C(/O)c2ccccc2)C1c1cccc([N+](=O)[O-])c1` (configuration not stated), 1%.
With `Cc1cccc(-n2c(O)c(/C=C3\C=CC=N3)c(=O)[nH]c2=S)c1`, the inhibition is 11%.
For the compound `CCOc1ccccc1N(CC(=O)Nc1cccc(Br)c1)S(C)(=O)=O`, the inhibition is 16%.
As to `Cc1nc2ccccn2c1C(=O)N/N=C\c1ccccc1[N+](=O)[O-]`, the inhibition is 9%.
Take `O=C(NCc1ccccn1)C(=O)Nc1ccc(F)cc1`: the inhibition is 12%.
As to `Oc1ccc(Cl)cc1-c1cc(-c2ccc(Cl)cc2)n[nH]1`, the inhibition was 0%.
In the case of `COc1ccc(NC(=O)/C(C#N)=C/c2cccc(O)c2)cc1`, the inhibition is 12%.
Consider `Cc1cc2nc(-c3ccc(Cl)c(NC(=O)c4cc([N+](=O)[O-])ccc4Cl)c3)oc2cc1C`, for which the inhibition was 8%.
As for `Cc1cc2nc(-c3ccc(NC(=O)c4cccc([N+](=O)[O-])c4C)cc3)oc2cc1C`, the inhibition was 15%.
In the case of `CCN(CC)c1ccc(-n2c(O)c(C3=c4ccccc4=NC3=O)sc2=S)cc1` it was 50% (active); in that of `COc1ccc(Cl)cc1C(=O)Nc1cccc(C)n1`, 0%; in that of `COc1cc(/C=C2/C(=O)NC(=O)N(Cc3ccco3)C2=O)ccc1OCC(N)=O`, 0%.
In the case of `Cc1ccc(-c2nc3ccccc3[nH]2)cc1NC(=O)c1cc2ccccc2o1` it was 8%; in that of `CCOC(=O)c1ccc(N2NC(=O)/C(=C/c3cc(I)cc(I)c3O)C2=O)cc1`, 57% (active).
`O=C1NC(=S)N/C1=C\c1ccc(-c2cccc([N+](=O)[O-])c2)o1`: the inhibition is 14%.
Regarding `Cc1ccc(C(=O)Nc2ccc(F)cc2F)cc1[N+](=O)[O-]`, the inhibition is 18%.
`CC(=O)c1ccc(NC(=S)Nc2ccc3nccnc3c2)cc1`: the inhibition is 10%.
In the case of `COc1ccc(-c2n[nH]c(=S)n2/N=C/c2ccccc2Br)cc1` it was 12%; in that of `COc1ccc(Cl)cc1N(CC(=O)N1CCC(C)CC1)S(=O)(=O)c1ccc(C)c([N+](=O)[O-])c1`, 6%.
Turning to `CSCCC(NC(=O)c1ccccc1)C(=O)OCC(=O)Nc1cc(C)on1` (configuration not stated), the inhibition was 11%.
Consider `O=C1/C(=C/c2ccc(O)c([N+](=O)[O-])c2)SC(=S)N1Cc1ccccc1`, for which the inhibition is 23%.
As to `COc1ccc(CN2CCN(C(=O)c3cccs3)CC2)c(OC)c1`, the inhibition is 5%.
Turning to `O=C1NC(=S)N(c2ccccc2)C(=O)/C1=C/c1cccn1-c1ccc(Cl)cc1`, the inhibition was 52% (active).
As to `Cc1ccccc1-c1nc2cc(NC(=O)Cc3ccc(Cl)cc3)ccc2o1`, the inhibition was 30%.
Take `Cc1cc(C)c2c(=O)[nH]c(SCC(=O)c3ccc(F)cc3)nc2n1`: the inhibition is 11%.
With `Cc1ccc(-n2nc3cc(C)c(NC(=O)c4ccc([N+](=O)[O-])cc4Cl)cc3n2)cc1`, the inhibition is 0%.
In the case of `CCN(CC)CCOc1c(Cl)cc(C)cc1Cl` it was 2%; in that of `O=C(Nc1ccc(Cl)c(Cl)c1)OCCOc1ccccc1`, 50% (active).
For `Nc1nnc(SCC(=O)Nc2ccccc2-c2ccccc2)s1`, the inhibition is 0%.
As for `O=C1C=CC(=O)C(c2cccc(C(F)(F)F)c2)=C1`, the inhibition was 71% (active).
On to `COc1ccc(C2CC(=O)C3=C(C2)NC(C)=C(C(=O)OCC(C)C)C3c2ccc(OC)c(OC)c2)cc1` (configuration not stated), for which the inhibition was 8%.
As for `O=C(Nc1ccccc1I)c1ncn[nH]1`, the inhibition was 54% (active).
As to `Brc1ccc(-c2nc(-c3ccccc3)c(-c3ccc(Br)cc3)[nH]2)cc1`, the inhibition is 17%.
For the compound `Cc1ccc(/C=C/C(=O)NC(=S)Nc2ccc(S(=O)(=O)N=C(N)N)cc2)cc1`, the inhibition was 63% (active).
Regarding `Cc1ccc(NC(=O)C2CC(=O)N(c3ccc(Br)cc3)C2)cc1Cl` (configuration not stated), the inhibition is 5%.
For `O=C1C(Cl)=C(Nc2cccc(Cl)c2)C(=O)N1c1cc(Cl)ccc1Cl`, the inhibition was 0%.
As to `O=C(Nc1cccc(NC(=O)C(Cl)(Cl)Cl)c1)c1ccc(Cl)cc1Cl`, the inhibition is 13%.
On to `O=C1C(Cc2ccccc2)S/C(=N/N=C/c2cccc([N+](=O)[O-])c2)N1c1ccccc1` (configuration not stated), for which the inhibition was 20%.
In the case of `COc1ccc(Cl)cc1C(=O)Nc1sc(C)c(C)c1C#N`, the inhibition is 74% (active).
As for `Cc1ccc(-c2nc3ccccc3o2)cc1NC(=S)NC(=O)c1ccccc1C`, the inhibition was 12%.
As for `O=C1N=c2ccc(Br)cc2=C1c1sc(=S)n(-c2ccc(Cl)cc2)c1O`, the inhibition is 51% (active).
For `CCN(CC)c1ccc(C(=O)Nc2cc(Cl)cc(Cl)c2)cc1`, the inhibition is 20%.
As for `CCOC(=O)C1=C(C)N=c2s/c(=C\c3ccccc3O)c(=O)n2C1c1ccc(Cl)cc1` (configuration not stated), the inhibition is 21%.
For the compound `N#C/C(=C\c1cn(CC(=O)Nc2ccccc2)c2ccccc12)C(=O)Nc1ccccc1`, the inhibition is 0%.
Turning to `COc1ccccc1/C=C\C=N\n1c(-c2ccc(Cl)cc2Cl)n[nH]c1=S`, the inhibition was 34%.
As to `Cc1ccc(N2C(=O)CC(Cc3ccc(Cl)cc3)C2=O)cc1C` (configuration not stated), the inhibition is 5%.
In the case of `COc1ccc(C2NC(=S)NC(C)=C2C(=O)Nc2ccc(C)c(Cl)c2)cc1` (configuration not stated) it was 10%; in that of `Cc1ccc2nc(-c3ccc(NC(=S)NC(=O)c4ccccc4)cc3)sc2c1`, 6%.
Take `O=S(NC1CCCCC1)C12CC3CC(CC(C3)C1)C2` (configuration not stated): the inhibition was 2%.
In the case of `Cc1c(NC(=S)NC(=O)/C=C/c2ccccc2)cccc1-c1nc2ncccc2o1` it was 52% (active); in that of `O=C(NC(=S)Nc1ccc(-c2nc3ccccc3s2)c(O)c1)c1cccs1`, 56% (active).
For the compound `Cc1sc(NC(=O)c2ccco2)c(C#N)c1C`, the inhibition was 7%.
In the case of `CCOC(=O)N1CCN(CCC(=O)Nc2ccc3c(c2)OCO3)CC1` it was 16%.
